PubChem BioAssay AID1159580 (chemical genetic matrix, 2015)
Where “and” joins values, the source holds several entries; their conditions need not be identical. Identical values can stand only once. Out of some 5,500 compounds screened, about 2,000 (36%) were called active. Another 18% or so got no clear call; they are omitted. Cut-off read from the data, not from the text of the source: active = normalized growth mostly below about 0.91 (no sharp cut-off); inconclusive = no clear call, values can overlap the other calls; inactive = mostly above about 0.92. The list shows a part of the results.

Test: chemical genetic growth profiling, strain panel (AID 1159580);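 note: tested at 20 µM; growth read once vehicle control cultures reached saturation at 30 °C; 1 = growth at the plate median or of vehicle wells; lower values mean less growth of the strain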
Details: S. cerevisiae deletion strains, growth OD

Measured: normalized growth

CC(=O)OCC(=O)[C@@]1(O)[C@H](C)CC2C3CCC4=CC(=O)C=C[C@]4(C)[C@@]3(F)[C@@H](O)C[C@@]21C (some centres undefined)
inactive: locus YAL013W, strain DEP1, stronger effect = lower value 1.01 | locus YAL021C, strain ccr4, stronger effect = lower value 0.959 | locus YAL026C, strain drs2, stronger effect = lower value 1 | locus YAL030W, strain snc1, stronger effect = lower value 0.969 | locus YBL061C, strain skt5, stronger effect = lower value 0.985 | locus YBR009C, strain hhf1, stronger effect = lower value 0.983 | locus YBR021W, strain FUR4, stronger effect = lower value 0.995 | locus YBR023C, strain chs3, stronger effect = lower value 0.978 | locus YBR171W, strain sec66, stronger effect = lower value 0.957 | locus YBR229C, strain ROT2, stronger effect = lower value 1.01 | locus YBR231C, strain swc5, stronger effect = lower value 0.962 | locus YBR279W, strain paf1, stronger effect = lower value 0.991 | locus YCL011C, strain gbp2, stronger effect = lower value 0.988 | locus YCL016C, strain dcc1, stronger effect = lower value 1.01 | locus YCL029C, strain bik1, stronger effect = lower value 1 | locus YCL061C, strain MRC1, stronger effect = lower value 0.98 | locus YCL069W, strain vba3, stronger effect = lower value 0.987 | locus YCR088W, strain abp1, stronger effect = lower value 0.984 | locus YDL005C, strain med2, stronger effect = lower value 0.964 | locus YDL035C, strain GPR1, stronger effect = lower value 1.03 | locus YDL040C, strain nat1, stronger effect = lower value 0.961 | locus YDL074C, strain BRE1, stronger effect = lower value 1.01 | locus YDL101C, strain DUN1, stronger effect = lower value 0.999 | locus YDL134C, strain PPH21, stronger effect = lower value 1.02 | locus YDL185W, strain tfp1, stronger effect = lower value 1.01 | locus YDL192W, strain arf1, stronger effect = lower value 0.998 | locus YDR001C, strain nth1, stronger effect = lower value 0.951 | locus YDR069C, strain doa4, stronger effect = lower value 0.948 | locus YDR101C, strain arx1, stronger effect = lower value 1.02 | locus YDR137W, strain rgp1, stronger effect = lower value 0.997 | locus YDR150W, strain NUM1, stronger effect = lower value 1.01 | locus YDR159W, strain sac3, stronger effect = lower value 0.962 | locus YDR162C, strain NBP2, stronger effect = lower value 1.02 | locus YDR195W, strain ref2 0.933 | locus YDR297W, strain sur2, stronger effect = lower value 0.988 | locus YDR318W, strain mcm21, stronger effect = lower value 0.999 | locus YDR334W, strain swr1, stronger effect = lower value 0.948 | locus YDR335W, strain msn5, stronger effect = lower value 0.966 | locus YDR388W, stronger effect = lower value 0.997 | locus YDR392W, strain spt3, stronger effect = lower value 1.07 | locus YDR502C, strain sam2, stronger effect = lower value 0.998 | locus YEL003W, strain gim4, stronger effect = lower value 0.981 | locus YEL037C, strain rad23, stronger effect = lower value 0.98 | locus YEL061C, strain CIN8 (second series), stronger effect = lower value 0.975 | locus YEL061C, strain CIN8, stronger effect = lower value 1.01 | locus YER015W, strain faa2, stronger effect = lower value 0.985 | locus YER016W, strain bim1, stronger effect = lower value 1.04 | locus YER110C, stronger effect = lower value 0.995 | locus YER111C, strain swi4, stronger effect = lower value 0.986 | locus YER155C, strain BEM2 (second series), stronger effect = lower value 0.967 | locus YER155C, strain BEM2, stronger effect = lower value 0.999 | locus YER167W, strain BCK2, stronger effect = lower value 1.01 | locus YFR010W, strain ubp6, stronger effect = lower value 0.958 | locus YGL078C, strain dbp3, stronger effect = lower value 0.997 | locus YGL086W, strain mad1, stronger effect = lower value 1 | locus YGL167C, strain pmr1, stronger effect = lower value 0.954 | locus YGL173C, strain kem1, stronger effect = lower value 0.961 | locus YGL227W, strain vid30, stronger effect = lower value 0.974 | locus YGL240W, strain doc1, stronger effect = lower value 0.949 | locus YGL248W, strain PDE1, stronger effect = lower value 1 | locus YGL253W, strain hxk2, stronger effect = lower value 0.984 | locus YGR078C, strain PAC10, stronger effect = lower value 1.01 | locus YGR135W, strain pre9, stronger effect = lower value 0.993 | locus YGR252W, strain gcn5, stronger effect = lower value 0.955 | locus YHR013C, strain ard1, stronger effect = lower value 0.998 | locus YHR027C, strain rpn1, stronger effect = lower value 0.982 | locus YHR030C, strain SLT2, stronger effect = lower value 1.01 | locus YHR079C, strain IRE1 (second series), stronger effect = lower value 0.996 | locus YHR079C, strain IRE1, stronger effect = lower value 1.01 | locus YHR094C, strain hxt1, stronger effect = lower value 0.995 | locus YHR129C, strain ARP1, stronger effect = lower value 1.01 | locus YHR142W, strain chs7, stronger effect = lower value 0.961 | locus YHR200W, strain rpn10, stronger effect = lower value 0.995 | locus YIL066C, strain RNR3, stronger effect = lower value 1.02 | locus YIL073C, strain SPO22, stronger effect = lower value 0.99 | locus YIL125W, strain kgd1, stronger effect = lower value 0.997 | locus YIR030C, strain dcg1, stronger effect = lower value 1 | locus YJL092W, strain hpr5, stronger effect = lower value 0.977 | locus YJL095W, strain BCK1 (second series), stronger effect = lower value 0.968 | locus YJL095W, strain BCK1, stronger effect = lower value 1.02 and 1.01 | locus YJL115W, strain asf1, stronger effect = lower value 0.951 | locus YJL129C, strain trk1, stronger effect = lower value 0.956 | locus YJL134W, strain LCB3, stronger effect = lower value 1.01 | locus YJL154C, strain vps35, stronger effect = lower value 0.964 | locus YJL164C, strain tpk1, stronger effect = lower value 1 | locus YJL166W, strain qcr8, stronger effect = lower value 0.915 | locus YJL168C, strain set2, stronger effect = lower value 1.01 | locus YJL187C, strain SWE1 (second series), stronger effect = lower value 1.01 | locus YJR043C, strain POL32, stronger effect = lower value 1 | locus YJR066W, strain TOR1, stronger effect = lower value 0.988 | locus YKL009W, strain mrt4, stronger effect = lower value 1 | locus YKL068W, stronger effect = lower value 0.998 | locus YKL085W, strain MDH1 (second series), stronger effect = lower value 1.03 | locus YKL085W, strain MDH1, stronger effect = lower value 1.03 | locus YKL160W, strain elf1, stronger effect = lower value 0.971 | locus YKL190W, strain CNB1, stronger effect = lower value 1.01 | locus YKR001C, strain vps1, stronger effect = lower value 0.988 | locus YKR026C, strain gcn3, stronger effect = lower value 0.964 | locus YKR091W, strain srl3, stronger effect = lower value 0.97 | locus YLL001W, strain dnm1, stronger effect = lower value 0.926 | locus YLL026W, stronger effect = lower value 0.991 | locus YLL041C, strain sdh2, stronger effect = lower value 0.955 | locus YLR027C, strain aat2, stronger effect = lower value 0.979 | locus YLR039C, strain RIC1, stronger effect = lower value 1.02 | locus YLR058C, strain SHM2, stronger effect = lower value 1.01 | locus YLR102C, strain apc9, stronger effect = lower value 0.993 | locus YLR113W, strain HOG1, stronger effect = lower value 1.02 | locus YLR221C, strain rsa3, stronger effect = lower value 1.02 | locus YLR258W, strain gsy2, stronger effect = lower value 0.992 | locus YLR262C, strain YPT6 (second series), stronger effect = lower value 0.92 | locus YLR262C, strain YPT6, stronger effect = lower value 1.02 | locus YLR268W, strain sec22, stronger effect = lower value 1.01 | locus YLR320W, strain mms22, stronger effect = lower value 1.02 | locus YLR330W, strain CHS5, stronger effect = lower value 1.01 | locus YLR342W, strain FKS1 (second series), stronger effect = lower value 1.04 | locus YLR342W, strain FKS1, stronger effect = lower value 0.969 | locus YLR357W, strain rsc2, stronger effect = lower value 0.982 | locus YLR370C, strain arc18, stronger effect = lower value 0.98 | locus YLR371W, strain rom2, stronger effect = lower value 0.997 | locus YLR384C, strain iki3, stronger effect = lower value 0.965 | locus YLR418C, strain cdc73, stronger effect = lower value 0.954 | locus YML016C, strain PPZ1, stronger effect = lower value 1.01 | locus YML032C, strain rad52, stronger effect = lower value 0.997 | locus YML120C, strain ndi1, stronger effect = lower value 0.973 | locus YML124C, strain tub3, stronger effect = lower value 1.03 | locus YMR058W, strain fet3, stronger effect = lower value 0.97 | locus YMR078C, strain ctf18, stronger effect = lower value 0.998 | locus YMR125W, strain sto1, stronger effect = lower value 0.963 | locus YMR129W, stronger effect = lower value 0.988 | locus YMR205C, strain PFK2, stronger effect = lower value 0.958 | locus YMR223W, strain ubp8, stronger effect = lower value 0.999 | locus YMR231W, strain pep5, stronger effect = lower value 0.965 | locus YMR307W, strain GAS1, stronger effect = lower value 0.959 | locus YNL067W, strain RPL9B, stronger effect = lower value 1.01 | locus YNL071W, strain lat1, stronger effect = lower value 0.992 | locus YNL183C, strain NPR1, stronger effect = lower value 0.974 | locus YNL209W, strain ssb2, stronger effect = lower value 0.993 | locus YNL233W, strain BNI4, stronger effect = lower value 1.01 | locus YNL248C, strain rpa49, stronger effect = lower value 1.01 | locus YNL250W, strain rad50, stronger effect = lower value 0.975 | locus YNL271C, strain bni1, stronger effect = lower value 1 | locus YNL298W, strain CLA4, stronger effect = lower value 0.989 | locus YNL307C, strain MCK1, stronger effect = lower value 0.998 | locus YNL322C, strain KRE1 (second series), stronger effect = lower value 0.961 | locus YNL322C, strain KRE1, stronger effect = lower value 0.995 | locus YNR049C, strain mso1, stronger effect = lower value 0.982 | locus YNR052C, strain pop2, stronger effect = lower value 1.01 | locus YOL012C, strain htz1 0.869 | locus YOL147C, strain pex11, stronger effect = lower value 0.999 | locus YOR001W, strain rrp6, stronger effect = lower value 0.963 | locus YOR061W, strain CKA2, stronger effect = lower value 1.02 | locus YOR069W, strain VPS5, stronger effect = lower value 1.01 | locus YOR070C, strain gyp1, stronger effect = lower value 0.99 | locus YOR080W, strain dia2, stronger effect = lower value 0.946 | locus YOR083W, strain WHI5, stronger effect = lower value 0.978 | locus YOR106W, strain vam3, stronger effect = lower value 0.927 | locus YOR136W, strain idh2, stronger effect = lower value 0.994 | locus YOR144C, strain elg1, stronger effect = lower value 0.999 | locus YOR184W, strain ser1, stronger effect = lower value 1.01 | locus YOR231W, strain MKK1, stronger effect = lower value 1.03 | locus YOR265W, strain rbl2, stronger effect = lower value 0.982 | locus YOR270C, strain vph1, stronger effect = lower value 0.95 | locus YOR290C, strain snf2, stronger effect = lower value 1 | locus YOR316C, strain cot1, stronger effect = lower value 1 | locus YPL051W, strain arl3, stronger effect = lower value 1.01 | locus YPL078C, strain atp4, stronger effect = lower value 0.934 | locus YPL106C, strain sse1, stronger effect = lower value 0.969 | locus YPL240C, strain hsp82, stronger effect = lower value 0.969 | locus YPL256C, strain CLN2, stronger effect = lower value 1.03 | locus YPR119W, strain clb2, stronger effect = lower value 0.997 | locus YPR141C, strain kar3, stronger effect = lower value 0.99 | locus YPR163C, strain tif3, stronger effect = lower value 0.996 | locus YPR167C, strain met16, stronger effect = lower value 1 | strain wtn01, stronger effect = lower value 0.997
